# A number with no mark means an inactive call. No rule for the calls is given here.
# Molecular target: Pantothenate synthetase (Mycobacterium tuberculosis (strain ATCC 25618 / H37Rv)) (UniProt P9WIL5)
# Test: Coupled enzyme confirmation of inhibitors against recombinant Mtb PanC (AID 375);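 also: 0% = full reaction with vehicle and 100% = no enzyme background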
# Conditions: coupled enzyme assay; at 10 µM, hits give high values
# Chain of Pantothenate synthetase (Mycobacterium tuberculosis (strain ATCC 25618 / H37Rv)) (P9WIL5 whole entry, looked up): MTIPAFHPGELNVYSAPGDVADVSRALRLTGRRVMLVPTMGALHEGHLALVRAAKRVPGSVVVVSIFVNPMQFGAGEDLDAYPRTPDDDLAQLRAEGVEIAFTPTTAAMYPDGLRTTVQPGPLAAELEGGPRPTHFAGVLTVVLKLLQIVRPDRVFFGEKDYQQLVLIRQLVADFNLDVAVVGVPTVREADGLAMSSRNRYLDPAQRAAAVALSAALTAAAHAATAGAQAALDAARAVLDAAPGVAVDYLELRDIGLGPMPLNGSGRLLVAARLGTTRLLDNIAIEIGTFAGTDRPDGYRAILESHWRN
row,SMILES,inhibition
1,Clc1ccc(C2=Nn3c(nnc3-c3n[nH]c4c3CCC4)SC2)cc1Cl,0%
2,CCCCCCCC(=O)OCC(=O)[C@@]1(O)CC[C@H]2[C@@H]3CCC4=CC(=O)CC[C@]4(C)[C@H]3[C@@H](O)C[C@@]21C,1%
3,O=S(=O)(c1ccc2nc(Cc3cccc(C(F)(F)F)c3)[nH]c2c1)N1CCOCC1,0%
4,CN(C)c1nc(Nc2ccc(Cl)cc2)nc(OCC#N)n1,6%
5,Fc1ccccc1-c1nc(-c2ccccc2)no1,5%
6,COc1ccc(-n2c(SCC(=O)N3CCCCC3C)nnc2-c2cccnc2)cc1 (configuration not stated),0%
7,CCCCc1ccc(NC(=O)N[C@H](C(=O)O)C(C)CC)cc1 (some centres not stated),0%
8,COc1ccccc1OC(=O)c1ccc2nsnc2c1,0%
9,CCOC(=O)c1cc2c(=O)n3ccccc3nc2n(CCCOC)c1=NC(C)=O,1%
10,COc1ccccc1N1CCN(C(=O)C2CC=CCC2C(=O)O)CC1 (configuration not stated),14%
11,COc1ccc(CCNC(=O)C2CCN(Cc3nc(-c4cccc(Cl)c4)oc3C)CC2)cc1OC,0%
12,COC(=O)C1=C(C)N(Cc2ccco2)C(=O)C1,0%
13,CC(C)(C)C(=O)Cn1c(=N)n(Cc2ccccc2)c2ccccc21,8%
14,CCC(C)(C)n1nnnc1C(c1ccccc1OC)N1CCSCC1 (configuration not stated),5%
15,Cc1cc(C)c(NC(=O)CSc2nc3c(c(=O)n2C)SC(C)C3)c(C)c1 (configuration not stated),0%
16,O=c1[nH]c(=O)n(C2CCCCCC2)c(O)c1C=NCc1ccc(F)cc1,4%
17,c1cc2c(cc1Cn1cnnn1)OCO2,0%
18,CC(C)(C)C(=O)Cn1c[n+](N)cn1,1%
19,Cc1ccccc1Cn1c(=O)c2c(nc3n2CCCN3Cc2ccccc2)n(C)c1=O,0%
20,COc1ccc(-c2cc(O)cc(O)c2)cc1,0%
21,CN(C)S(=O)(=O)c1ccc(C(=O)N2CCC(c3nc4ccccc4o3)CC2)cc1,5%
22,COCCN(CCOC)S(=O)(=O)c1ccc(C(=O)Nc2nnc(C3CC3)o2)cc1,0%

# From PubChem BioAssay
